{"source": "PubChem BioAssay AID1851", "about": "(National Center for Advancing Translational Sciences (NCATS), 2009)", "note": "“And” between values parts separate entries of the source, which are not always exact repeats. Identical values can stand only once. Hit rate of the full screen: of about 16,000 compounds, about 2,600 (16%) were called active. Roughly 20% stayed inconclusive and do not appear here. Only a sample is shown. Values without a mark were called inactive. The call rests on the fitted dose curve; in most records, active means well fitted curve in the direction sought with a large enough effect; inconclusive means small, poorly fitted or top-dose-only effect, or effect the other way; inactive means no such curve, though single readings can be large or run the other way. On the % scale 0 is the no-effect control and ±100 the full control effect."}
{"biological_target": "Cytochrome P450 2D6 (Homo sapiens) (UniProt P10635)", "sequence (P10635 whole entry, looked up)": "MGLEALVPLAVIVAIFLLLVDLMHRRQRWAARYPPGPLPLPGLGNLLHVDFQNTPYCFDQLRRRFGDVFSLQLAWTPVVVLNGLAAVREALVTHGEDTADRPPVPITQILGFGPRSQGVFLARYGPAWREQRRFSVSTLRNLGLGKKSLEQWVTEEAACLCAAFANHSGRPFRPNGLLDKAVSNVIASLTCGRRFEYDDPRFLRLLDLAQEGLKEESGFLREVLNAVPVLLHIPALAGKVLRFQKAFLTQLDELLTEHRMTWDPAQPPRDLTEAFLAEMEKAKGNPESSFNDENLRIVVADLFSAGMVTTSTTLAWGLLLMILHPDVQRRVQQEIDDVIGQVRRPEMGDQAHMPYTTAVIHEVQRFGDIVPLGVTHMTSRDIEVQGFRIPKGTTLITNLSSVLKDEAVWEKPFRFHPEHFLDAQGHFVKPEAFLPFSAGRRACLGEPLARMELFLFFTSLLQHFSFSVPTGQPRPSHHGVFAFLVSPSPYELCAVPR", "test": "Cytochrome panel assay with activity outcomes", "conditions": "recombinant CYP, pro-luciferin dealkylation, luminescence, p450-cyp2d6; series mostly up to 57.1 µM", "method": "The P450 gene superfamily is involved in the metabolism and clearance of xenobiotics. This assay used various human CYP P450 isozymes to measure the dealkylation of various pro-luciferin substrates to luciferin. The luciferin is then measured by luminescence after the addition of a luciferase detection reagent. Pro-luciferin substrate concentration in the assay was equal to its KM for its CYP P450 isozyme. Inhibitors and some substrates limit the production of luciferin, and decrease measured luminescence.\nNCGC Assay Protocol Summary:\n1, Reagent, 2 uL, Isozyme and Pro-Luciferin\n2, Library compounds, 23 nl, 40 uM to 0.24 nM dilution series\n3, Controls, 23 nl, Isozyme specific inhibitor\n4, Reagent, 2 uL, NADPH regeneration solution\n5, Incubation time, 60 min, Isozyme specific temperature\n6, Reagent, 4ul, Detection reagent\n7, Incubation time, 20 min, Isozyme specific temperature\n8, Detection, 1 sec, ViewLux luminescent read\nThe luciferase-based P450-GloTM Screening Systems were obtained from Promega (Madison, WI) for CYP 1A2 (V9770), CYP 2C9 (V9790), CYP2 C19 (V9880), CYP 2D6 (V9890), and CYP 3A4 Luciferin-PPXE (V9910) and were adapted for 1,536-well microplates and an automated protocol. The control compounds furafylline for 1A2 (F124), sulfaphenazole for CYP 2C9 (S0758), ketoconazole for CYP 2C19 (K1003), quinidine for 2D6 (Q3625), and ketoconazole for 3A4 (K1003) were purchased from Sigma Aldrich (St. Louis, MO). Recombinant P450 enzymes were obtained from baculovirus constructs expressed in insect cells (BD/Gentest).\nMedium-binding white solid Kalypsys plates used. Mixtures kept on ice. 1A2: 10 nM 1A2, 100 uM Luc-ME, 100 mM KPO4; 2C9: 10 nM 2C9, 100 uM Luc-H, 25 mM KPO4; 2C19: 5 nM 2C19, 10 uM Luc-H EGE, 50 mM KPO4; 2D6: 5 nM 2D6, 30 uM Luc-ME EGE, 100 mM KPO4; 3A4: 10 nM, 25 uM Luc-PPXE. All amounts are reflected in their final concentration, working concentration is 2x.\nNADPH regeneration solution: 1.3 mM NADP+, 3.3 mM glucose-6-phosphate, 3.3 mM MgCl2, 0.4 U/mL glucose-6-phosphate dehydrogenase for all isozymes, 200 mM KPO4 for 3A4. Mixture prepared at RT but kept on ice during automated run.\nRT incubation in auxilliary plate hotel for 1A2, 2D6, and 3A4; 37C for 2C9 and 2C19.\nKeywords: P450, CYP1A2, CYP2C19, CYP2C9, CYP2D6, CYP3A4, Luciferase, MLSMR, MLSCN, NIH Roadmap, qHTS, NCGC"}
{"smiles": "COCc1nc2c([nH]1)c(=O)n(C)c(=O)n2CC(C)C", "AC50": "inactive"}
{"smiles": "CCCc1ncc(C[n+]2ccccc2C)c(N)n1", "AC50": "inactive"}
{"smiles": "COc1ccccc1N(CC(=O)NCC1CCCO1)C(=O)CNS(=O)(=O)c1ccc(C)cc1", "note": "(stereo not drawn)", "AC50": "inactive"}
{"smiles": "CSc1cc2c(cc1C(F)(F)F)N(C(=O)Nc1cccnc1)CC2", "AC50": "31.6 µM (active)"}
{"smiles": "CC(=O)OC[C@@H]1O[C@H](C/C=N\\O[C@@H](C)CN2CCCCc3nc(C)c(C)cc32)C=C[C@@H]1OC(C)=O", "AC50": "3.16 µM (active)"}
{"smiles": "CCc1cc2c(=O)c(-c3cnn(-c4ccccc4)c3)coc2c(CN2CCOCC2)c1O", "AC50": "inactive"}
{"smiles": "CCn1c2ccccc2c2nnc(NCCCO)nc21", "activity, negative = inhibition": "3.89% [at 11.4 µM]"}
{"smiles": "CC(=O)NC(C)C(c1cccs1)N1CCN(c2ccccc2)CC1", "note": "(stereo not drawn)", "AC50": "inactive"}
{"smiles": "O=C(c1cccc(F)c1)N1CCC2(CCCN(Cc3ccncc3)C2)CC1", "AC50": "7.94 µM (active)"}
{"smiles": "Cc1cc(C2CCCCC2)n(O)c(=O)c1", "AC50": "inactive"}
{"smiles": "CCOC(=O)c1ccc2nc(C)c(CCC(C)=O)c(Cl)c2c1", "AC50": "inactive"}
{"smiles": "O=C(c1ccncc1)N1CCC2(CC1)CN(c1ccccc1)C2", "AC50": "7.94 µM (active)"}
{"smiles": "O=C(Nc1ccn(Cc2ccccc2F)n1)c1ccc(COc2cc(Cl)ccc2Cl)o1", "AC50": "inactive"}
{"smiles": "O=c1[nH]c2cc(Cl)ccc2c(O)c1-c1cccc(Oc2ccccc2)c1", "AC50": "6.31 µM (active)"}
{"smiles": "CN[C@@H]1[C@H](O[C@H]2[C@@H](O[C@@H]3[C@@H](O)[C@@H](O)[C@@H](N=C(N)N)[C@@H](O)[C@@H]3N=C(N)N)O[C@@H](C)[C@]2(O)CO)O[C@H](CO)[C@@H](O)[C@@H]1O", "activity, negative = inhibition": "6.76% [at 25.6 µM]"}
{"smiles": "O=C(Oc1c(Br)cc(C(=S)N2CCOCC2)cc1Br)c1ccc(Cl)cc1", "AC50": "inactive"}
{"smiles": "CCCCCCCCN1C(=O)N(C)C(N(O)C(=O)NC)C1(C)C", "note": "(stereo not drawn)", "AC50": "inactive"}
{"smiles": "Cc1ccc2nc(CC(=O)c3ccc4ccccc4c3)c(=O)[nH]c2c1", "activity, negative = inhibition": "-4.59% [at 11.4 µM]"}
{"smiles": "Cc1nn(Cc2c(F)c(F)c(F)c(F)c2F)c(C)c1NC(=O)c1c(-c2ccccc2)nn(-c2ccccc2)c1C", "AC50": "inactive"}
{"smiles": "O=C(O)CCC(=O)N1CCN(c2ccccn2)CC1", "AC50": "inactive"}
{"smiles": "CSc1ccc2c(c1)[C@H](N1CCN(C)CC1)Cc1ccccc1S2", "AC50": "3.98 µM (active) and 1.58 µM (active) and 316 nM (active)"}
{"smiles": "CN(C)CCCN1CC(C(=O)O)CC1=O", "note": "(stereo not drawn)", "AC50": "inactive"}
{"smiles": "CCOc1ccc(N2C(=O)/C(=C/c3cc(OC)c(OC)c(OC)c3)N(CC(=O)OC)C2=S)cc1", "AC50": "inactive"}
{"smiles": "c1ccc2c(c1)CCCc1cc(NCCN3CCOCC3)nnc1-2", "AC50": "inactive"}
{"smiles": "O=C(Nc1cccc(Cl)c1)Nn1cnnc1", "activity, negative = inhibition": "8.42% [at 11.4 µM]"}
{"smiles": "N[C@@H](CS(=O)O)C(=O)O", "AC50": "inactive"}
{"smiles": "Cc1noc(C)c1-c1nccc(N(C)C)n1", "AC50": "inactive"}
{"smiles": "Cn1cccc1C(=O)N1CCC2(CCCN(Cc3ccncc3)C2)CC1", "AC50": "7.94 µM (active)"}
{"smiles": "O=C(CN1C(=O)c2cccc3cccc(c23)C1=O)N1CCCCCC1", "AC50": "inactive"}
{"smiles": "COc1ccc(-c2nnc3n2N=C(C)CS3)cc1", "AC50": "inactive"}
{"smiles": "COc1ccc(-c2ccc(/C=C3\\C(=O)N(c4ccccc4)N=C3c3ccccc3)o2)c([N+](=O)[O-])c1", "AC50": "inactive"}
{"smiles": "CS(=O)(=O)N(CC(=O)Nc1cccc(F)c1)c1cccc([N+](=O)[O-])c1", "AC50": "0.631 µM (active)"}
{"smiles": "CSc1nc(NC2CCCC2)c([N+](=O)[O-])c(NC2CCCC2)n1", "AC50": "inactive"}
{"smiles": "CC(C)(S)[C@H](N)C(=O)O", "activity, negative = inhibition": "14.1% [at 11.4 µM]"}
{"smiles": "Cc1nnc(NC(=O)CCC(=O)NCc2cccs2)s1", "AC50": "inactive"}
{"smiles": "O=C(Oc1ccccc1)N1CCC2(CC1)CCN(c1ccccn1)CC2", "AC50": "inactive"}
{"smiles": "COc1cccc(Cn2c(=O)c(-c3cccc(C#N)c3)nc3cnc(N4CCN(C)CC4)nc32)c1", "AC50": "inactive"}
{"smiles": "COc1ccc(C(=O)N2CCCCC2)cc1S(=O)(=O)Nc1ccccc1", "AC50": "inactive"}
{"smiles": "CCc1cccc(NC(=O)CN(C)S(=O)(=O)c2cnc[nH]2)c1", "AC50": "inactive"}
{"smiles": "Cc1nn(C)c(C)c1CNC(=O)c1cnn2c1NC(c1ccccc1)CC2C(F)(F)F", "note": "(stereo not drawn)", "AC50": "inactive"}
{"smiles": "COc1ccc(/C=N/NC(=O)c2cccc([N+](=O)[O-])c2)cc1OS(=O)(=O)c1ccc(C)cc1", "AC50": "inactive"}
{"smiles": "COc1cc(C(=O)NCC(c2cccnc2)N2CCN(C)CC2)cc(OC)c1OC", "note": "(stereo not drawn)", "AC50": "inactive"}
{"smiles": "COc1ccccc1CN1CCC2(CC1)CCN(S(C)(=O)=O)CC2", "AC50": "0.02 µM (active)"}
{"smiles": "O=C(O)C1CCN(c2ncnc3ccc(-c4ccccc4C(F)(F)F)cc23)CC1", "AC50": "inactive"}
{"smiles": "Cc1ccc[n+](CC(=O)c2cc3ccccc3oc2=O)c1", "AC50": "inactive"}
{"smiles": "Cc1ccc(SCCNC(=O)c2ccc(C)c(S(=O)(=O)Nc3ccccc3C)c2)cc1", "AC50": "7.94 µM (active)"}
{"smiles": "N#C[C@@H](N=Nc1ccccc1C(=O)O)C(N)=O", "activity, negative = inhibition": "-0.182% [at 11.4 µM]"}
{"smiles": "O=C(Nc1cccc2cccnc12)[C@@H]1[C@@H](C(=O)O)[C@H]2CC[C@@H]1O2", "activity, negative = inhibition": "5.88% [at 11.4 µM]"}
{"smiles": "O=C(O)CCC(=O)CCC(=O)c1ccccc1", "AC50": "inactive"}
{"smiles": "Cc1cc([N+](=O)[O-])ccc1NCc1ccccc1", "AC50": "15.8 µM (active)"}
{"smiles": "Cn1cccc1C(=O)C(=O)Nc1cccc(Cl)c1Cl", "AC50": "inactive"}
{"smiles": "NC(=O)c1ccc(-c2ncc(-c3ccccc3)o2)cc1", "AC50": "inactive"}
{"smiles": "CSc1nc(C)cc(SC(C(C)=O)C(=O)Nc2ccccc2)n1", "note": "(stereo not drawn)", "AC50": "inactive"}
{"smiles": "CC(C)(C)NS(=O)(=O)c1ccc(NS(=O)(=O)c2ccc(F)cc2)cc1", "AC50": "inactive"}
{"smiles": "COc1ccc(OC)c(C(=O)CSc2nnc(Cc3cccs3)n2CCc2ccccc2)c1", "AC50": "5.62 µM (active)"}
{"smiles": "O=C(CSc1nnc(CNc2ccccc2)o1)N1CCCc2ccccc21", "AC50": "inactive"}
{"smiles": "O=c1cc(N2CCC(Cc3ccccc3)CC2)[nH]c(=O)n1C1CCCCC1", "AC50": "inactive"}
{"smiles": "O=C(c1ccc(S(=O)(=O)N2CCCCCC2)cc1)N1CCC(CN2C(=O)c3cccc4cccc(c34)C2=O)CC1", "AC50": "inactive"}
{"smiles": "O=C(c1cc(O)c(O)c([N+](=O)[O-])c1)c1ccccc1F", "AC50": "inactive"}
{"smiles": "Oc1cc2c(cc1O)[C@H](c1ccccc1)CNCC2", "AC50": "inactive"}
{"smiles": "COc1ccc(-c2nc3cnc(OC)nc3n(Cc3cccc(OC)c3)c2=O)cc1", "AC50": "inactive"}
{"smiles": "COc1cccc([C@@H]2Oc3ccc(OC)cc3/C(=N/OC[C@@H](O)COCc3ccco3)[C@@H]2O)c1", "activity, negative = inhibition": "5.07% [at 11.4 µM]"}
{"smiles": "COc1ccc(CCN(C)CCC(=O)Nc2c(C)cc(C)cc2C)cc1OC", "AC50": "inactive"}
{"smiles": "C[C@H](Nc1ncnc2sc3c(c12)CCC3)C(=O)O", "AC50": "inactive"}
{"smiles": "CCCC[C@@H]1C[C@H]1C(NC(=O)Cc1ccccc1)c1ccc(-c2ccccc2)cc1", "note": "(stereo partly drawn)", "AC50": "inactive"}
{"smiles": "Cn1c(=O)c2c(ncn2CCO)n(C)c1=O", "AC50": "inactive"}
{"smiles": "COc1ccc(C(=O)Nc2cc(OC)cc(OC)c2)cc1", "AC50": "7.08 µM (active)"}
{"smiles": "COc1ccccc1CNc1nc(-c2ccccc2CN(C)C)nc2ccccc12", "AC50": "10 µM (active)"}
